PubChem BioAssay (Tox21)
Inconclusive results are not listed. The source made the active and inactive calls. Unless noted, calls follow the shape of the full dose curve.

Legend:
[1] = Nuclear factor erythroid 2-related factor 2/antioxidant responsive element (Nrf2/ARE) small molecule agonists: luciferase reporter gene qHTS assay in human keratinocytes (AID 1919969); also: nearly all actives have a fitted effect of over 35% in size; also: potency is read from the fitted curve at half-maximal effect
[2] = target: Gonadotropin-releasing hormone receptor (Homo sapiens) (UniProt P30968); experiment: Human gonadotropin-releasing hormone receptor (GnRHR) small molecule agonists, calcium flux assay in GnRHR-HEK293 cells (AID 1920063); also: nearly all actives have a fitted effect of over 35% in size
Gonadotropin-releasing hormone receptor (Homo sapiens), sequence (P30968 whole entry, looked up): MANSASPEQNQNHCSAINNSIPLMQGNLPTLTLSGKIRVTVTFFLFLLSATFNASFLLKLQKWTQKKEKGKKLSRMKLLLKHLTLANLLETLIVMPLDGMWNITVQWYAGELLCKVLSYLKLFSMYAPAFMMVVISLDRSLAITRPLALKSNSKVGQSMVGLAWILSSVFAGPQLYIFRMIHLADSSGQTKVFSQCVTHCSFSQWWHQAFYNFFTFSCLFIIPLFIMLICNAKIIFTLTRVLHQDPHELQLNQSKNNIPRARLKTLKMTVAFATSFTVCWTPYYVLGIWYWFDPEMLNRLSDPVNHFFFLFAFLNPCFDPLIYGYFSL
In short: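 Intracellular calcium rise is the read-out: engineered human GnRHR HEK293 cells, dye-loaded, are exposed to DMSO-dissolved compounds and fluorescence at Ex/Em 480/540 is tracked for 3 min.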

[3] = target: KiSS-1 receptor (Homo sapiens) (UniProt Q969F8); experiment: Human kisspeptin (KISS1R) small molecule agonists, calcium flux assay in KISS1R-HEK293 cells (AID 1920064; active = well fitted activation curve with a large enough effect in the repeat runs)
KiSS-1 receptor (Homo sapiens), sequence (Q969F8 whole entry, looked up): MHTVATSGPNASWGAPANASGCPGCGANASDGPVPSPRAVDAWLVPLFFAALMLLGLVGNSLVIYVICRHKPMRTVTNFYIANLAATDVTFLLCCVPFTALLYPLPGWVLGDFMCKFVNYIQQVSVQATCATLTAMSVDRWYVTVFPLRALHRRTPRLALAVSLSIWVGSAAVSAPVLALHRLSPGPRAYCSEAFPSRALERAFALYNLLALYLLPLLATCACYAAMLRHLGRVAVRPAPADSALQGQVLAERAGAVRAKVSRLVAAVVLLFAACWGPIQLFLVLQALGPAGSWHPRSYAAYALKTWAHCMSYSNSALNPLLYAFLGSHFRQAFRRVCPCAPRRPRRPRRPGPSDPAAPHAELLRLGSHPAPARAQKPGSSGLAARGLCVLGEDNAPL
In short: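 Concentration-response testing used 15 concentrations in triplicate on human KISS1R-expressing HEK293 cells. Calcium-dependent fluorescence (Ex/Em 480/540) was followed kinetically for 3 min after compound transfer.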

[4] = G protein-coupled receptor (GPCR) small molecule agonists, calcium flux assay: HEK293 wild type cell line counter screen (AID 1920065)
In short: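 Fluorescence intensity signals activation. After overnight (18 h) culture and a 1 h calcium dye load at 37 C, compounds are added by pin tool and the plate read at 480/540 nm for 3 min in 1 s steps.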

[5] = p53 small molecule agonists, cell-based qHTS assay with human liver microsomes (AID 1963577);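 also: p53 response element beta-lactamase reporter cells with liver microsomes plus NADPH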
In short: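 16 h, 37 C exposure of p53RE-bla cells to compounds with human liver microsomes and NADPH (0.5 mg/mL final each); detection via LiveBLAzer mixture, 2 h dark at room temperature.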

[6] = p53 small molecule agonists, cell-based qHTS assay with rat liver microsomes (AID 1963578)
In short: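 With rat liver microsomes and NADPH present (0.5 mg/mL final each), p53RE-bla cells are treated with compound for 16 h at 37 C. LiveBLAzer detection mixture is then applied for 2 h at room temperature in the dark.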

[7] = p53 small molecule agonists, cell-based qHTS assay with human liver microsomes: qHTS cell viability counter screen (AID 1963579); also: nearly all actives have a fitted effect of over 45% in size
In short: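 In this multiplexed counter screen, the reporter plates were subsequently treated with CellTiter-Glo so that cell viability, reflected by luminescence, could be recorded for p53RE-bla cells dosed 16 h with compounds under microsomal activation (HLM and NADPH).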

[8] = p53 small molecule agonists, cell-based qHTS assay with rat liver microsomes: qHTS cell viability counter screen (AID 1963580); also: nearly all actives have a fitted effect of over 45% in size
In short: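 Cytotoxicity counter screen: intracellular ATP read by CellTiter-Glo luminescence in the p53 reporter wells. HCT-116 p53RE-bla cells were treated for 16 h at 37 C alongside rat liver microsomes and NADPH, each 0.5 mg/mL final.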

[9] = p53 small molecule agonists, cell-based qHTS assay: qHTS cell viability counter screen (AID 1963581); also: nearly all actives have a fitted effect of over 45% in size
In short: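 Luminescence from CellTiter-Glo, reflecting ATP content, serves as the cytotoxicity measure; it is taken after the 2 h reporter substrate step in HCT-116 p53RE-bla cells dosed for 16 h at 37 C.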

[10] = target: 5-hydroxytryptamine receptor 2A (Homo sapiens) (UniProt P28223); experiment: 5-hydroxytryptamine receptor 2A (HTR2A) small molecule antagonists, cell-based qHTS assay (AID 1963586); also: nearly all actives have a fitted effect of over 45% in size
5-hydroxytryptamine receptor 2A (Homo sapiens), sequence (P28223 whole entry, looked up): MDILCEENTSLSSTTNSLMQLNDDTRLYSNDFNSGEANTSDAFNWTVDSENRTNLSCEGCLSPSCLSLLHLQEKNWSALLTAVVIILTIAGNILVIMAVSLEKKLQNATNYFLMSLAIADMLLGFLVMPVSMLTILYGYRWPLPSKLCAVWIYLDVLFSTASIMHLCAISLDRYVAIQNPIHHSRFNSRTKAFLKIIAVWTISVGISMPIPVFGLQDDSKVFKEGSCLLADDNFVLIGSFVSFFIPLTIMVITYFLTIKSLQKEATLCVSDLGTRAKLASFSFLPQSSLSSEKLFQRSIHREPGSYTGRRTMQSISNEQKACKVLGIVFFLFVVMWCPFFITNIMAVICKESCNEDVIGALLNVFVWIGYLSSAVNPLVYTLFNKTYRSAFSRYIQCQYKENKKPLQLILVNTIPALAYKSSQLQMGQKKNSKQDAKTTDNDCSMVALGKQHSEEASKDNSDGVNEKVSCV
In short: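 CHO cells stably expressing human HTR2A were plated for 18 h at 37 C, then loaded with calcium dye for 1 h. Compounds were preincubated 5 min at room temperature before DOI (4 nM solution) was added. Kinetic fluorescence was read for 3 min.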

[11] = target: 5-hydroxytryptamine receptor 2A (Homo sapiens) (UniProt P28223); experiment: 5-hydroxytryptamine receptor 2A (HTR2A) small molecule agonists, cell-based qHTS assay (AID 1963587); also: nearly all actives have a fitted effect of over 30% in size
In short: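 Kinetic calcium-flux fluorescence (2 min, 1 sec intervals) after compound addition in agonist mode. HTR2A-CHO cells were cultured 18 h, then dye-loaded 1 h at 37 C.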

[12] = target: Muscarinic acetylcholine receptor M1 (Homo sapiens) (UniProt P11229); experiment: Cholinergic receptor muscarinic 1 (CHRM1) small molecule antagonists, cell-based qHTS assay (AID 1963588); also: nearly all actives have a fitted effect of over 40% in size
Muscarinic acetylcholine receptor M1 (Homo sapiens), sequence (P11229 whole entry, looked up): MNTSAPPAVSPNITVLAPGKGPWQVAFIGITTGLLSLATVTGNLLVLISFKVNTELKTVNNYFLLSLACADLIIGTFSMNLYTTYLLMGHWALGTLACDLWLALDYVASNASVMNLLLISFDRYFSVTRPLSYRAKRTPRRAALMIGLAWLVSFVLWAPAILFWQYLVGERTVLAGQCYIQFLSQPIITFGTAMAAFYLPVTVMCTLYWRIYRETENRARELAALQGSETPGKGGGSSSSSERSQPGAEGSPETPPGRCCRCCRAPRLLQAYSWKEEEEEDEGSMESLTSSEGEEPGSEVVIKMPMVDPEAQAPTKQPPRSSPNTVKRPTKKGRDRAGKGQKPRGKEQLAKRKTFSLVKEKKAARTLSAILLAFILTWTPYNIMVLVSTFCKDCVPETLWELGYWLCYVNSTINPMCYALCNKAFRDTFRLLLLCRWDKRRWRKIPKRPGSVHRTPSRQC
In short: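 Compounds were tested at 15 concentrations in three independent runs. Dye-loaded CHRM1-CHO cells were exposed 5 min at room temperature before stimulation by acetylcholine added at 50nM. Intracellular calcium was read kinetically on FDSS for 3 min.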

[13] = target: Muscarinic acetylcholine receptor M1 (Homo sapiens) (UniProt P11229); experiment: Cholinergic receptor muscarinic 1 (CHRM1) small molecule agonists, cell-based qHTS assay (AID 1963589); also: nearly all actives have a fitted effect of over 35% in size
In short: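 Fluorescent calcium dye reports M1 activation in stably transfected CHO cells. Compounds, 15 concentrations, added after 1 h dye loading at 37 C; kinetic reading at 1 sec intervals.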

[14] = cAMP Responsive Elements (CRE) small molecule antagonists, cell-based qHTS assay (AID 1963591; active = well fitted inhibition curve with a large enough effect in the signal ratio in the repeat runs, not every such curve was filed as active; the % refers to the signal ratio; also: potency is read from the fitted curve at half-maximal effect)
In short: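 Stimulation used NKH477 at a final 0.25 uM for 3 h in compound-treated CRE-bla HEK293T cells, seeded 18 h beforehand. Reporter activity was measured with LiveBLAzer B/G FRET substrate after 2 h at room temperature.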

[15] = target: Beta-2 adrenergic receptor (Homo sapiens) (UniProt P07550); experiment: Adrenergic beta2 receptor (ADRB2) small molecule agonists, cell-based qHTS assay (AID 1963593);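 also: CHO cells stably overexpressing human ADRB2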
Beta-2 adrenergic receptor (Homo sapiens), sequence (P07550 whole entry, looked up): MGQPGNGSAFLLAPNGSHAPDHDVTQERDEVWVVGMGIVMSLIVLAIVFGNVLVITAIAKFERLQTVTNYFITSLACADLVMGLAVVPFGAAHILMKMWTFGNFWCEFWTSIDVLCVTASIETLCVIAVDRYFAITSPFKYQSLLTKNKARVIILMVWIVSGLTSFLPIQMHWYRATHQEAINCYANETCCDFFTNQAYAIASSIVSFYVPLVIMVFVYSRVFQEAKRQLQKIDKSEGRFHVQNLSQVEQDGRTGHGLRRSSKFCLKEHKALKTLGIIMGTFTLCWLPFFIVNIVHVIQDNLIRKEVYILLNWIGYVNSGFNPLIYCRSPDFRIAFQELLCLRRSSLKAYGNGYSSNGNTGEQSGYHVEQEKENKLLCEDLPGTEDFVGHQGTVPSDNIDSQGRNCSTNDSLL
In short: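 CHO cells stably over-expressing ADRB2 were plated overnight at 37C, then dosed with compounds plus a stimulation mix containing 100uM IBMX and 25uM Ro-20-1724 for 0.5hr at room temperature. cAMP was measured by HTRF competition, 1hr.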

[16] = target: D(2) dopamine receptor (Homo sapiens) (UniProt P14416); experiment: Dopamine D2 receptor (DRD2) small molecule agonists, cell-based qHTS assay (AID 1963594); also: nearly all actives have a fitted effect of over 35% in size
D(2) dopamine receptor (Homo sapiens), sequence (P14416 whole entry, looked up): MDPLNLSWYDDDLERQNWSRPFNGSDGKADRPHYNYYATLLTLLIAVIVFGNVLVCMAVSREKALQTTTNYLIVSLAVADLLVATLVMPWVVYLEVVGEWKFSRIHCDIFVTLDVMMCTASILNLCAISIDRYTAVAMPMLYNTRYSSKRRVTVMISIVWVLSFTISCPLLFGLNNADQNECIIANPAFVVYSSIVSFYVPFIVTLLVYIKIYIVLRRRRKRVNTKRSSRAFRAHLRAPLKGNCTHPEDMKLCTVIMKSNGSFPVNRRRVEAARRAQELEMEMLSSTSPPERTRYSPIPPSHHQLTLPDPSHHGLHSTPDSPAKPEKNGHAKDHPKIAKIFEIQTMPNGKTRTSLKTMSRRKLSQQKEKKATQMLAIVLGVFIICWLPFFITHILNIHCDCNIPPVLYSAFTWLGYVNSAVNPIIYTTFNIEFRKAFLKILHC
In short: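 cAMP accumulation in DRD2-HEK293 cells measured by HTRF after 1 h detection; compounds added 10 min before NKH477 (200nM […]) forskolin-analogue stimulation, 30 min at room temperature, with Ro20-1724 present at 0.1 mM final.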

[17] = target: D(2) dopamine receptor (Homo sapiens) (UniProt P14416); experiment: Dopamine D2 receptor (DRD2) small molecule antagonists, cell-based qHTS assay (AID 1963595; active = well fitted inhibition curve with a large enough effect in the signal ratio in the repeat runs, with a control signal flat; the % refers to the signal ratio; also: potency is read from the fitted curve at half-maximal effect)
In short: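 Readout: HTRF cAMP, cAMP-d2 competing with cellular cAMP for anti-cAMP cryptate, read after 1 h. Cells: DRD2-HEK293. Conditions: 0.1 mM Ro20-1724, 12 nM quinpirole, 200 nM NKH477, 30 min RT.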

[18] = target: Beta-2 adrenergic receptor (Homo sapiens) (UniProt P07550); experiment: Adrenergic beta2 receptor (ADRB2) small molecule antagonists, cell-based qHTS assay (AID 1963592); also: series mostly up to about 92 µM; nearly all actives have a fitted effect of over 50% in size
In short: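 Assay format: CHO-ADRB2 cells, 18-20hr seeding at 37C/5% CO2, then compound plus 1nM isoproterenol agonist mix for 0.5hr RT. Homogeneous time-resolved fluorescence cAMP detection after 1hr, expressed as 665/615 nm ratio.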

[19] = p53 small molecule agonists, cell-based qHTS assay (AID 1963582; active = well fitted activation curve with a large enough effect in the signal ratio in the repeat runs, not every such curve was filed as active; the % refers to the signal ratio)
In short: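 After plating, p53RE-bla cells sat 5 h in the incubator; compounds or DMSO vehicle were pinned in; a 16 h incubation at 37 C followed; FRET substrate was added and, 2 h later at RT, fluorescence was measured.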

[20] = cAMP Responsive Elements (CRE) small molecule agonists, cell-based qHTS assay (AID 1963590)
In short: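 Compound exposure lasted 3 h at 37 C/5% CO2 in CRE-bla HEK 293T cells grown in assay medium with 10% dialyzed FBS and 25 mM HEPES. Reporter signal came from LiveBLAzer B/G FRET substrate, 2 h, room temperature.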

Measured: Potency

CC(C)C(OC(=O)c1ccccc1)C(C)(C)COC(=O)c1ccccc1 (stereo not given)
active: [1] 30.6 µM
not listed: [18] | [19] | [20]
inactive: all other assays above

COc1cc2ncnc(Nc3ccc(F)c(Cl)c3)c2cc1OCCCN1CCOCC1
active: [17] 29.8 µM
not listed: [9] | [14] | [19] | [20]
inactive: all other assays above

CCCCN(CCCC)C(=S)SSC(=S)N(CCCC)CCCC
active: [1] 1.52 µM
not listed: [8] | [15]
inactive: all other assays above

CCCCc1oc2ccc(NS(C)(=O)=O)cc2c1C(=O)c1ccc(OCCCN(CCCC)CCCC)cc1
not listed: [9] | [11] | [14] | [15] | [17] | [19] | [20]
inactive: all other assays above

O=C(CC(=O)c1ccccc1)c1ccccc1
active: [1] 32.9 µM
not listed: [8] | [11] | [16] | [20]
inactive: all other assays above

CC(COc1ccc(C(C)(C)C)cc1)OS(=O)OCCCl (stereo not given)
active: [14] 43.5 µM
not listed: [9] | [15]
inactive: all other assays above

CC1C2CC(CC2C2CCCC(O)C2)C1(C)C (stereo not given)
not listed: [8] | [14] | [20]
inactive: all other assays above
